# This is a sample that favours compounds with a hit; in the whole collection about 12% have one here.
# Pf growth 48h: inhibits P. falciparum growth in the first generation, 48 h; 5.9% of 310,000 active; P. falciparum luciferase growth in erythrocytes, 48 h; Potency, µM (series often up to 28.7 µM), inactives show at the top dose activity change, negative = inhibition, actives largely listed as inhibitors; AID 504832; further: on the % scale 0 is the no-effect control and ±100 the full control effect
#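 Growth was read as firefly luciferase luminescence after a 48 h, 37 C, 5% CO2 exposure of compounds to reporter-bearing P. falciparum cultures (0.1% parasitemia, 2% hematocrit final) in Albumax-supplemented RPMI 1640.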
# SARS PLpro yeast: inhibitors of SARS-CoV papain-like protease in yeast. S. cerevisiae expressing SARS-CoV PLpro, growth rescue. Potency, µM (top dose mostly 32.9 µM), without a hit: at the highest dose activity, positive = growth rescue, usual class: activators. 0.19% of 330,000 active. AID 485353; calls by dose curve; further: 0% is about no effect; nearly all actives have a fitted effect of over 55% in size
# Pf growth 96h: P. falciparum growth inhibition at 96 hours | P. falciparum luciferase reporter growth, 96 h | AID 504834 | 6.9% of 320,000 active | Potency, µM (highest dose often 28.7 µM), inactives show top-dose activity change, negative = inhibition, hits mostly inhibitors; further: on the % scale 0 is the no-effect control and ±100 the full control effect
#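 Plates of compound plus infected erythrocytes (2% hematocrit, 0.05% parasitemia final) incubate 96 hours, 37 C, 5% CO2. Detection reagent added; reduced luminescence from the parasites' luciferase reporter flags inhibition.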
# Sm TGR block: blocks Schistosoma mansoni thioredoxin glutathione reductase; 3% of 360,000 active; purified TGR, DTNB reduction, TNB absorbance 405 nm; Q962Y6; Potency, µM (titrated, usually from 114 µM), inactives show at the top dose activity change, negative = inhibition, hits mostly inhibitors; further: on the % scale 0 is the no-effect control and ±100 the full control effect; nearly all actives have a fitted effect of over 60% in size
#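 TGR 20 nM + NADPH 100 uM (dispensed conc.), cpd preinc 15 min RT; start with NADPH (500 uM addition) then DTNB (15 mM addition). Kinetic TNB absorbance, 405 nm filter. Four-parameter Hill fit across titration.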
# Starred values were filed as active, the others as inactive; ? = inconclusive; . = no result given; [ ] = another dose, or the depositor's remark. Unless noted, the call rests on the fitted dose curve; in most records, active means well fitted curve in the direction sought with a large enough effect; inconclusive means small, poorly fitted or top-dose-only effect, or another doubt; inactive means no such curve, though single readings can be large; an effect the other way counts as inactive or inconclusive. Potency means the concentration at half of the fitted maximal effect.
SMILES,Pf growth 48h,SARS PLpro yeast,Pf growth 96h,Sm TGR block
CCN1CCN(S(=O)(=O)c2ccc(Cl)c(C(=O)N(CC)Cc3ccccc3)c2)CC1,?,-2.6%,-1.4%,-1.0%
COc1ccccc1Nc1nc(NCCO)c2ccccc2n1,?,-2.3%,?,-31.5%
CCCn1c(CC)nc([N+](=O)[O-])c1Sc1ccc(C)cc1,?,-4.9%,10.4µM*,-32.0%
Cn1cc(S(=O)(=O)N2CCCC2)cc1C(=O)Nc1ccc(C(F)(F)F)cc1,.,.,.,-7.8%
COc1ccc(Cn2ccc(=O)c(Cc3c(Cl)cccc3Cl)c2C)cc1,?,1.6%,?,10.6%
O=C(CC(SCCO)c1ccc2c(c1)OCO2)c1cccs1 (stereo not drawn),57.7%,6.5%,?,-3.8%
CC(C)c1ccc(NC(=O)C2(C)Cc3ccccc3C(=O)O2)cc1 (stereo not drawn),.,.,.,-2.5%
CCc1ccccc1NC(=O)CCN1C(=O)c2ccccc2C1=O,.,2.2%,?,-20.5%
COC(=O)C1=CN(c2ccc(F)cc2)C=C(C(=O)OC)C1c1cccc(Br)c1,11.7µM*,3.1%,-13.8%,2.9%
Cc1ccc(NC(=O)C2CCN(S(=O)(=O)c3ccc(N4CCCC4=O)cc3)CC2)cc1Cl,?,13.1%,5.86µM*,-4.3%
Cc1ccc(Sc2c(C)nn(C(=O)c3ccc(Cl)cc3)c2C)cc1,.,.,.,5.1%
O=C(Cn1nc(Cl)nc1Cl)c1cc2ccccc2oc1=O,-10.7%,-23.3%,?,14.1µM*
CCOCc1cc(CN2CCN(c3cccc(Cl)c3)CC2)c(O)c2ncccc12,.,.,.,-32.0%
CC1=CN2C(=N)/C(=C/c3ccco3)C(=O)N=C2S1,33.4%,-22.6%,54.5%,-17.3%
Cc1noc(C)c1C(=O)NNc1ccc(C(C)C)cc1,?,-1.6%,?,20µM*
COc1ccc(-c2cn3cc(Cl)ccc3n2)cc1OC,47.2%,3.4%,28.0%,?
CCOC(=O)c1c(CS(=O)(=O)c2ccccc2)n(C)c2cc(Br)c(O)cc12,-28.8%,2.6%,-43.9%,1.0%
O=C(CC1S/C(=N/N=C/c2cccs2)NC1=O)Nc1ccc(Cl)cc1 (stereo not drawn),-4.9%,-4.1%,1.85µM*,-2.7%
Cc1ccc(CS(=O)Cc2ccc(C(=O)NC3CCCC(C)C3C)o2)cc1 (stereo not drawn),-8.6%,-1.2%,-21.6%,35.5µM*
Cc1cc(NC(=O)CSc2nc3ccsc3c(=O)n2CCCCC(=O)O)no1,12.2%,-1.1%,4.65µM*,-17.3%
O=C(NCCc1ccc(Cl)cc1)c1cccnc1,34.3%,-5.0%,.,-5.5%
CCCCC1=CC2=CC(=O)C(C)(OC(=O)CC)C(=O)C2=CN1c1ccc(OC)cc1 (stereo not drawn),11.7µM*,-5.7%,9.28µM*,-1.5%
CC(C)N(CCn1c(=S)[nH]c2ccccc2c1=O)C(C)C,.,2.0%,2.94µM*,-0.7%
COc1ccc(-c2cc(C(F)(F)F)nc(SCC(=O)Nc3sc4c(c3C#N)CCC4)n2)cc1,4.15µM*,5.1%,1.65µM*,-5.2%
CCOC(=O)C1=C(C)NC(SCC(=O)OC)=C(C#N)C1c1ccc(C(=O)OC)cc1 (stereo not drawn),?,8.4%,37.3%,-5.2%
SMILES,Pf growth 48h,SARS PLpro yeast,Pf growth 96h,Sm TGR block
CC(=O)Nc1ccc(NC(=O)CSc2nc(N)c(NC(=O)c3ccccc3F)c(=O)[nH]2)cc1,?,-8.2%,11.7µM*,89.1µM*
CC(=O)Nc1ccc(NC(=O)c2nc(S(=O)(=O)Cc3ccccc3)ncc2Cl)cc1,43.1%,8.9%,?,5.01µM*
Oc1cccc(Nc2cc(-c3ccccc3)ncn2)c1,.,.,.,-4.8%
Cc1cccc(C)c1NC(=O)CN(C)C(=O)CC1Sc2ccccc2NC1=O (stereo not drawn),1.5%,2.2%,-8.2%,-16.7%
COCCN1C(=O)C(=O)/C(=C(/O)c2ccc(S(=O)(=O)N3CCOCC3)cc2)C1c1cccc(OC)c1 (stereo not drawn),33.5%,-8.4%,3.3%,-24.1%
O=C(c1cn(CCOc2ccccc2F)c2ccccc12)C1CCCCC1,.,.,.,1.9%
CC(=O)NN1C(=O)/C(=C\c2ccc(Br)o2)SC1=S,-4.3%,18.0%,?,25.1µM*
COCCCNC(=O)c1oc2c(c1C)-c1nn(Cc3cccc(Cl)c3)cc1CC2,.,.,.,-7.0%
Cc1cccc(N2C(=O)NC(=O)/C(=C/c3cc4c(cc3[N+](=O)[O-])OCO4)C2=O)c1,20.3%,8.4%,-22.0%,2.24µM*
Cc1onc(-c2ccccc2Cl)c1C(=O)NC(C)c1ccccc1 (stereo not drawn),-20.8%,2.9%,13.1µM*,6.7%
O=C(CSCc1ccc(Cl)cc1)Nc1ccc2c(c1)OCO2,-17.7%,-13.0%,11.7µM*,-15.5%
CCNC(=S)N1CCN(C(=O)C(Cc2ccccc2)NC(C)=O)CC1 (stereo not drawn),54.4%,-0.5%,10.4µM*,5.5%
CC(=O)Nc1ccc(N(C(=O)CNC(=O)c2ccco2)C(C(=O)NCc2ccco2)c2ccccc2)cc1 (stereo not drawn),-6.4%,2.5%,1.9%,3.2%
CC(C)Cn1nc(C(=O)Nc2nnc(C3CC3)s2)c2ccccc2c1=O,?,1.1%,?,-21.4%
Cc1n[nH]c(=S)n1-c1ccc(Cl)cc1,9.8%,-0.9%,5.86µM*,0.0%
Cc1ccc(/C=C/c2onc(C)c2S(=O)(=O)N2CCC(C(=O)N3CCC(N(C)C(C)C)CC3)CC2)cc1,.,.,.,-5.0%
CCOc1ccc(NC(=O)CSc2oc(-c3ccco3)nc2S(=O)(=O)c2ccccc2)cc1,.,.,.,-0.7%
CCOc1ccc(CCNC(=O)COC(=O)C2=NNC(=O)CC2)cc1OCC,?,-3.5%,?,-1.3%
Cn1c(=O)c(=O)n(C)c2cc(N3CCCC3)c(NC(=O)c3ccccc3F)cc21,.,.,.,2.8%
CCOC(=O)C(C)NC(=O)c1cn(-c2ccc(OC)cc2)c(=O)c2ccccc12 (stereo not drawn),-23.2%,-2.4%,180.6%,-1.7%
O=C(c1ccco1)[C@@H]1[C@@H]2C(=O)N(c3ccc(F)cc3)C(=O)[C@@H]2C2c3ccccc3C=CN21 (stereo partly drawn),-11.3%,?,?,22.4µM*
O=C1CC(N2CCOCC2)C(=O)N1c1cc(Cl)cc(Cl)c1 (stereo not drawn),31.9%,-22.0%,?,35.5µM*
O=c1c2c3c(sc2nc2n1CCC2)CCC3,20.3%,3.7%,0.329µM*,2.1%
Cc1ccc(S(=O)(=O)N2CCN(S(C)(=O)=O)C2C)cc1 (stereo not drawn),-3.9%,.,2.0%,7.7%
CC(=O)Nc1ccc(NC(=O)CN2C(=O)NC3(CCCCCCC3)C2=O)cc1,.,-16.3%,.,.
Cc1cccc(N(CC(=O)NC(C)c2ccccc2)S(=O)(=O)c2ccccc2)c1C (stereo not drawn),.,.,.,-1.1%
Cc1ccc(NS(=O)(=O)c2ccc3c(c2)NC(=O)CCS3)cc1C,13.1µM*,-5.4%,?,-10.0%
O=C(Cc1c(F)cccc1Cl)OCN1C(=O)c2ccccc2C1=O,1.9%,8.9%,80.3%,-16.5%
CNS(=O)(=O)c1cn(CC(=O)N2CCN(c3cccc(C)c3C)CC2)cc1S(=O)(=O)NC,.,.,.,-0.4%

# High-throughput results as filed in PubChem.
